“And” between values parts separate entries of the source, which are not always exact repeats. Equal entries are not always repeated. Compounds without any hit were thinned out: in the full panel of roughly 83,000, 20% have a hit.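 Cell lines were cultured in 96-well plates, exposed to a single compound concentration, and assessed for percent growth 48 hours later.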 A number with no mark means an inactive call. The source made the active and inactive calls. The calls were made as follows: active = growth percent below 10; inactive = the rest.

This experiment has as its system MDA-MB-468 breast. The experiment in a line: NCI-60 one-dose screen, 48 h (100 = growth as untreated, 0 = no growth, -100 = all killed). Particulars: 10 µM unless noted.
For `N#Cc1c(N)nn(C(=O)c2ccc(NC(=O)c3ccccn3)cc2)c1-c1ccc(Cl)cc1`, the growth is -29.3% (active).
`COc1ccc(-c2nnc(N3CCN(C(=O)CN4CCN(c5ccc(Cl)cc5)CC4)CC3)nc2-c2ccc(OC)cc2)cc1`: the growth is 74%.
Under `[2H]c1nc(Nc2ncc(F)c(-c3cc(F)c4nc(C)n(C(C)C)c4c3)n2)c([2H])c([2H])c1CN1CCN(C([2H])([2H])C([2H])([2H])[2H])CC1` stands 103%.
Under `CCCCCCN(CCCCCC)CCC(=O)Nc1ccc(S(=O)(=O)c2ccc(NC(=O)CCN(CCCCCC)CCCCCC)cc2)cc1` stands 92.9%; under `CC(C)=CCCC(C)c1ccc(C)c2c1OCN(CCCCCO)C2` (stereo not given), 90%; under `COc1cc2nc(-c3ccc(Cl)cc3)cc(OCCCNCC3CCCO3)c2cc1OC` (stereo not given), 46.2%.
Under `COc1ccc(C2CC(c3cc(OC)c(OC)c(OC)c3)=NN2)cc1` (stereo not given) stands 66.6%; under `COc1cc(NC(=O)c2cc3ccccc3nc2Nc2ccc(F)cc2)cc(OC)c1OC`, -0.996% (active); under `COc1ccc(/C(C)=C(\c2ccc(Cl)cc2)c2ccc(OCCN3CCCCCC3)cc2)cc1`, 16.1%.
For the compound `C/C(=C\c1ccc(OCC(=O)O)c(Cl)c1Cl)[N+](=O)[O-]`, the growth is 119%.
Under `COc1ccc(-c2ccccc2)cc1C(=O)c1ccc(-c2ccccc2)cc1` stands 64.6%.
Under `Cc1ccc(-c2cc(O)c(-c3ccc(C)cc3C)cc2O)c(C)c1` stands 46.5%.
The result for `O=c1[nH]nc(SC2CCCCC2)c(=O)[nH]1` reads 116%; that for `COC(=O)C1(C)Cc2cc(OC(C)=O)c(OC(C)=O)cc2N1` (stereo not given), -3.93% (active); that for `CCN(CC)CCOc1ccc(/C(=C(\Cl)c2ccccc2)c2ccccc2)cc1`, -60% (active) and -6.23% (active).
Regarding `COC(=O)c1nc(-c2ccccc2)oc1S(=O)(=O)N1CCCC(C)C1` (stereo not given), the growth was 29.2%.
Under `N#Cc1c(-c2ccccc2)[nH]c2ncc(-c3ccccc3)n2c1=O` stands 91.8%.
Under `Nc1nc(=S)c2ncn(C3OC(COP(=O)(O)O)C(O)C3O)c2[nH]1` (stereo not given) stands 4.34% (active); under `Fc1cccc(Cl)c1/C=N/Nc1nc(N/N=C/c2c(F)cccc2Cl)nc(N2CCCCC2)n1`, -14.2% (active).
The result for `COc1ccc(Nc2cc(Cl)ccc2C(=O)O)cn1` reads 95.8%; that for `Nc1ccn([C@@H]2O[C@H](COP(=O)(O)O[C@@H]3C[C@H](n4cc(F)c(=O)[nH]c4=O)O[C@@H]3COP(=O)(O)O[C@@H]3C[C@H](n4cc(F)c(=O)[nH]c4=O)O[C@@H]3COP(=O)(O)O[C@@H]3C[C@H](n4cc(F)c(=O)[nH]c4=O)O[C@@H]3COP(=O)(O)O[C@@H]3C[C@H](n4cc(F)c(=O)[nH]c4=O)O[C@@H]3COP(=O)(O)O[C@@H]3C[C@H](n4cc(F)c(=O)[nH]c4=O)O[C@@H]3COP(=O)(O)O[C@@H]3C[C@H](n4cc(F)c(=O)[nH]c4=O)O[C@@H]3COP(=O)(O)O[C@@H]3C[C@H](n4cc(F)c(=O)[nH]c4=O)O[C@@H]3COP(=O)(O)O[C@@H]3C[C@H](n4cc(F)c(=O)[nH]c4=O)O[C@@H]3COP(=O)(O)O[C@@H]3C[C@H](n4cc(F)c(=O)[nH]c4=O)O[C@@H]3COP(=O)(O)O[C@@H]3C[C@H](n4cc(F)c(=O)[nH]c4=O)O[C@@H]3COP(=O)(O)OCCOCCOCCOCCOCCOCCO)[C@H](O)C2O)c(=O)n1` (stereo not given in full), 77%; that for `COc1cc(C(F)(F)F)ccc1-c1cc(-c2ccc(F)cc2)n[nH]1`, 75.6%.
Take `CCCCN(CCCC)CCCn1c(-c2ccccc2)ccc1-c1ccccc1`: the growth was 43%.
The result for `C=C1C(=O)O[C@H]2[C@H]1CC/C(COC(=O)NCc1ccc(Cn3c(=O)sn(-c4ccc(I)cc4)c3=O)cc1)=C\CC[C@@]1(C)O[C@@H]21` reads 29.6%; that for `CC(=O)Oc1ccc(C)cc1C`, 112%.
On to `CC(=O)OC[C@H]1OC(Sc2sc(C(=O)c3ccc(Cl)cc3)c(N)c2-c2nc3ccccc3s2)[C@H](OC(C)=O)[C@@H](OC(C)=O)[C@@H]1OC(C)=O` (stereo not given in full), for which the growth was 112%.
Turning to `COc1cc2c(cc1-c1c(C)noc1C)ncc1nc(CN3CCOCC3)n([C@H](C)COC(F)F)c12`, the growth is 29.6%.
In the case of `Nc1c(C(=O)Nc2cccc3ncccc23)sc2nc3c(cc12)C(=O)CCC3`, the growth was 12.4%.
Under `CCOc1cc(N)ccc1C(=O)NCCCN(CC)CC` stands 85%; under `Oc1c(Cl)cc(Cl)c(Cl)c1Cc1c(O)c(Cl)cc(Cl)c1Cl`, 4.35% (active); under `Cc1ccccc1NS(=O)(=O)c1cccc(C(=O)Nc2ccc(Br)cc2)c1`, -2.56% [25 µM] (active).
The result for `CCN(CC)CCCNc1ccnc2cc3ccccc3cc12` reads 75.9%.
Under `c1ccc(CNc2c3ccccc3nc3ccccc23)cc1` stands 19.4%.
Regarding `Cc1cc(Cl)nc(N2CCN(CCNc3ccnc4cc(Cl)ccc34)CC2)n1`, the growth was 4.38% (active).
The result for `Cc1ccc2c(C(C[N+](=O)[O-])c3ccco3)c(-c3ccccc3)[nH]c2c1` (stereo not given) reads 8.5% (active); that for `C=CC[n+]1c(/C=C/C=C2\N(C)c3ccccc3C2(C)C)sc2ccc(OC)cc21`, -5.71% (active); that for `CCC(C)(C)C(=O)O[C@H]1C[C@@H](C)C=C2C=C[C@H](C)[C@H](CC[C@@H]3C[C@@H](O)CC(=O)O3)[C@H]21`, 52.6%.
The result for `CCCOCc1cn[nH]n1` reads 105%; that for `CCNC(=O)Oc1ccc(/C(=C(/CC)Cc2ccccc2)c2ccc(OCCN3CCOCC3)cc2)cc1`, 46.1%.
Turning to `COc1ccc(Nc2cc(C)nc(NCc3ccccc3)n2)cc1`, the growth was 49.9%.

These data come from PubChem BioAssay (NCI).
